# Rows were chosen to be rich in hits. Some 17% of all compounds tested hit in one or more screens of this group.
# TDP1 cell CPT – growth inhibition of DT40 Tdp1-/-;hTDP1 cells with camptothecin (screen for TDP1 inhibitors); chicken DT40 Tdp1-/-;hTDP1 cells + 20 nM CPT, ATP luminescence, 48 h; Potency, µM (top dose mostly 46.2 µM), inactives show at the top dose activity change, negative = growth inhibition, hits mostly inhibitors; 420,000 tested, 12% active; also: % is scaled to controls: 0 for no effect and ±100 for the full control effect; nearly all actives have a fitted effect of over 55% in size
#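 Cell growth measured by CellTiter-Glo luminescence after a minimum 48 h, 37 C compound exposure with 20 nM CPT in Tdp1-knockout DT40 cells stably expressing hTDP1, seeded 400/well; qHTS titration format.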
# TDP1 cell noCPT – qHTS for Inhibitors of human tyrosyl-DNA phosphodiesterase 1 (TDP1): qHTS in cells in absence of CPT; Potency, µM (series often up to 46.2 µM), for the others: top-dose activity change, negative = growth inhibition, hits mostly inhibitors; 420,000 tested, 15% active; AID 686978, 2013; DT40 Tdp1-/- hTDP1 cells, no CPT, ATP luminescence, 48 h; also: % is scaled to controls: 0 for no effect and ±100 for the full control effect; nearly all actives have a fitted effect of over 55% in size
#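 Stably hTDP1-transfected Tdp1-null chicken DT40 cells were treated with library compounds minus camptothecin and grown for at least 48 hr at 37 °C, after which cellular ATP was quantified by luminescence.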
# TDP1 inh – inhibitors of human tyrosyl-DNA phosphodiesterase TDP1. Q9NUW8. recombinant TDP1, AlphaScreen DNA substrate cleavage. Potency, µM (titrated, usually from 130 µM), without a hit: at the top dose activity change, negative = inhibition, actives largely listed as inhibitors. 350,000 tested, 0.28% active. AID 485290; also: % is scaled to controls: 0 for no effect and ±100 for the full control effect; nearly all actives have a fitted effect of over 40% in size
#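 AlphaScreen read-out: signal falls as enzyme removes the 3' tyrosine-FITC from a 5'-biotinylated DNA oligo (15 nM, 5 min, RT). Enzyme was E. coli-made recombinant Tdp1 at 1 nM, exposed to compound for 15 min beforehand; beads 10 ug/ml, 10 min.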
# ClpP mod – qHTS Assay for Activators of ClpP. ATP-dependent Clp protease proteolytic subunit (Bacillus subtilis (strain 168)), P80244. purified B. subtilis ClpP, FRET peptide cleavage, 20 min. Potency, µM (top dose mostly 57.5 µM), for the others: at the highest dose activity change, negative = active. 340,000 tested, 1.9% active; active = well fitted falling curve with a large enough effect; inconclusive = small, poorly fitted or top-dose-only effect; inactive = no such curve, though single readings can be large or run the other way; also: the source files actives as falling curves though it sought activators and does not explain the sign; nearly all actives have a fitted effect of over 65% in size
# Target sequence (P80244 whole entry, looked up): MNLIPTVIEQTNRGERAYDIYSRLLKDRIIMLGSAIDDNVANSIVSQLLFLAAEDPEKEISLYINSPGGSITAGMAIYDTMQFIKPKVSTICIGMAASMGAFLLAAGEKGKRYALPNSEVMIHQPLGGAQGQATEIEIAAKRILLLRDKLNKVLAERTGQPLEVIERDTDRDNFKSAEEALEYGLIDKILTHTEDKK
#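 ClpP 10 microg/mL final, pH 8 Tris/KCl buffer with BSA, glycerol, Tween-20; compound pinned in; FRET-FV substrate; RT 20 min; Ex320/Em430; ΔFRET vs ADEP 5.8 microM, DMSO, no enzyme.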
# Numbers without * were called inactive; ? = inconclusive; / = no result given; [ ] = another dose, or the depositor's remark. Unless noted, calls follow the shape of the dose curve; as a rule, active = well fitted curve in the direction sought with a large enough effect; inconclusive = small, poorly fitted or top-dose-only effect, or another doubt; inactive = no such curve, though single readings can be large; an effect the other way counts as inactive or inconclusive. Potency is read from the fitted curve at half-maximal effect.
SMILES,TDP1 cell CPT,TDP1 cell noCPT,TDP1 inh,ClpP mod
Cc1sc2ncn(CCn3cnc4sc(C)c(C)c4c3=O)c(=O)c2c1C,?,21µM*,-3%,-1%
CNc1nc(Nc2ccc(C(=O)OC)cc2)c2sccc2n1,13µM*,15µM*,/,-20%
CCc1cccc(NC(=O)Nc2cccs2)c1,?,?,8%,-3%
Cc1ccc(S(=O)(=O)N2CCC(C(=O)N3CCc4ccccc43)CC2)cc1,?,?,3%,1%
CCCCCC(=O)N1C[C@@H](O)[C@H](n2cc(-c3ccc(F)cc3)nn2)C[C@@H]1c1ccc(C)cc1,?,18µM*,/,0%
CCN(CC)S(=O)(=O)c1cc(NC(=O)Cn2ncc(Cl)c(Cl)c2=O)ccc1C,3.7µM*,2.3µM*,3%,0%
O=C1c2ccccc2C(=O)N1N(c1ccccc1)c1ccccc1,-20%,3%,/,-1%
CCCCCCn1c(SCCCC)nc2c1c(=O)[nH]c(=O)n2C,-13%,?,1%,2%
CC(=O)c1ccc(-c2cnc3c(NC=O)cc(-c4ccc(N5CCN(C)CC5)cc4)cn23)cc1,?,21µM*,/,-5%
COc1cc(OC)c(/C=C/c2ccncn2)c(OC)c1,?,?,/,-11%
COC(=O)c1ccc(C(=S)NCC2(N(C)C)CCCCC2)cc1,-23%,-23%,8%,/
COCCN(C(=O)C1CC(=O)N(Cc2ccccc2)C1)c1nc(-c2ccc([N+](=O)[O-])cc2)cs1 (centres undefined),16µM*,21µM*,5%,-1%
O=C(CNc1cccc(S(=O)(=O)N2CCOCC2)c1)Nc1ccc(C(F)(F)F)cc1,?,16µM*,4%,-1%
COc1ccc(NC(=O)CN(c2ccc(OC)cc2)S(=O)(=O)c2c(C)nn(C)c2C)cc1,-9%,12%,0%,-3%
O=C(NCCCN1CCOCC1)c1cn(-c2ccccc2)nc1-c1ccc(Br)cc1,?,16µM*,4%,-4%
CCOc1ccc(C(=O)Nc2cccc(NC(=O)c3ccc(Cl)cc3Cl)c2)cc1,?,21µM*,0%[12.3 µM],?
CC1(Cc2ccc(Cl)cc2)C(=O)Nc2ccc(-c3cccnc3)cc21 (centres undefined),13µM*,12µM*,/,-4%
CCc1ccc(NC(=O)c2ccc(CN3C(=O)C(C)=C(c4ccc(C)cc4)S3(=O)=O)cc2)cc1,?,10µM*,6%,-3%
CCOC(=O)c1ccc2nc(C)cc(Nc3ccc(OC(C)C)cc3)c2c1,23µM*,18µM*,/,1%
Oc1ccc(C=Nc2ccc(N3CCOCC3)cc2)c(O)c1,-22%,-20%,4%,1%
COc1ccc2c(c1)CCc1cnc(-n3ncc(C(=O)N(C)CC4CCCN(C)C4)c3C)nc1-2 (centres undefined),-11%,-10%,/,/
O=C(C[n+]1cccc(/C=N/O)c1)N1CCCc2ccccc21,-5%,6%,0%,/
N=c1c2c(n(Cc3ccc(Cl)c(Cl)c3)c3c1CCC3)CCCC2,2.9µM*,2.6µM*,1%,1%
CCOc1ccc(NC(=O)Cn2cc(S(=O)(=O)c3ccc(C)cc3)c(=O)c3cc(F)ccc32)cc1,-1%,0%,6%,-20%
Cc1cccc(NC(=O)CSc2nc(C3CCCC3)nc3c2c(=O)n(C)c(=O)n3C)c1C,-14%,-7%,0%,0%
SMILES,TDP1 cell CPT,TDP1 cell noCPT,TDP1 inh,ClpP mod
Cc1cc(/C=C2/SC(=S)N(c3ccc([N+](=O)[O-])cc3)C2=O)c(C)n1-c1cccnc1,1.6µM*,1µM*,10%,-1%
COCC1CCN(C(=O)CCc2nnc(C3(c4ccc(Cl)cc4)CCC3)o2)CC1,?,?,1%,-2%
O=C(NCc1cccnc1)c1ccc(COc2ccccc2Br)cc1,7%,?,8%,/
Cc1sc2ncnc(SCC(=O)N3c4ccccc4Sc4ccc(Cl)cc43)c2c1C,-10%,?,0%,-2%
CC(C)c1ccc(C(O)c2nc3ccccc3n2C)cc1 (centres undefined),21µM*,21µM*,0%,2%
O=C1[C@H](Cc2ccccc2)NC/C=C\C[C@@H](c2ccco2)N1Cc1ccccc1,?,14µM*,/,2%
COc1ccc(C(O)P(=O)(OCCC(C)C)c2ccc(N(C)C)cc2)cc1 (centres undefined),-29%,-11%,/,-5%
Cc1cc(OCC(=O)Nc2ccncc2)ccc1Cl,?,?,1%,-1%
COc1cc(OC)c2c(c1)C(=O)OC2c1cc(OC)c(OC)cc1C (centres undefined),?,11µM*,0%,-1%
CCN(CC)CCOC(=O)c1ccc(NC(=O)c2nn(C)c3c2COc2ccccc2-3)cc1,4.1µM*,3.3µM*,6%,-9%
CCC(C)C(NC(=O)OCc1ccccc1)C(=O)NC(Cc1ccc(O)cc1)C(=O)OC (centres undefined),-9%,1%,-3%,1%
O=c1oc2cc(Oc3ccc(C(F)(F)F)cc3[N+](=O)[O-])ccc2c2c1CCC2,-3%,-9%,0%,?
CCOC(=O)c1c(C)[nH]c(C(=O)CSc2nccc(C)n2)c1C,20%,-11%,3%,/
CN(CCCN(Cc1ccc(Cl)cc1)c1ccc(Br)cn1)C(=S)NCCCc1cnc[nH]1,13µM*,?,/,-5%
CCCCNC(=O)CN1C(=O)CSc2ccc(S(=O)(=O)N3CCOCC3)cc21,-2%,-4%,/,0%
COc1cc(CNc2ncnc3c2ncn3[C@H]2CN(Cc3ccc(-c4ccccc4)cc3)C[C@@H](CO)O2)cc(OC)c1OC,8.2µM*,12µM*,/,2%
COc1cc2nc(C3CCC3)nc(N3CCN(c4ccccn4)CC3)c2cc1OC,9.2µM*,9.2µM*,5%,-9%
COc1ccc(Oc2c(OC)cc(NCc3ccc(CN)cc3)c3ncccc23)cc1,?,26µM*,/,-10%
CCc1cccc2c(C(=O)COC(=O)/C=C/c3ccc(O)c(OC)c3)c[nH]c12,?,18µM*,-13%,-16%
Cc1ccc(SCC(=O)OCc2csc(CC(=O)Nc3ccccc3C)n2)cc1C,-27%,1%,0%,-3%
O=C(CN1CCN(C2CCCCC2)C(=O)C1=O)Nc1ccc(Cl)cc1,?,?,4%,-1%
CCC(c1nnnn1C1CCCC1)N1CCN(Cc2ccccc2)CC1 (centres undefined),-6%,-20%,0%,-1%
COc1ccc(CN2CCC(C(=O)Nc3ccc(Oc4ccccc4)nc3)CC2)cc1F,21µM*,18µM*,5%[56.1 µM],1%
Cc1cc(Br)ccc1NC(=O)C(C)c1ccc([N+](=O)[O-])cc1 (centres undefined),?,26µM*,0%,-3%
CCc1ccc2c(c1)c(N=NC1=NC(=O)CS1)c(O)n2C,-28%,16µM*,4%,0%
COc1ccc(OC)c(S(=O)(=O)N2CCN(c3c(C)cccc3C)CC2)c1,1%,0%,8%,-1%
COc1cc(/C=C(\C#N)C(=O)Nc2ccc(C)cc2)ccc1OCc1cc(=O)n2nc(C)sc2n1,-19%,-12%,1%,0%

# High-throughput results as filed in PubChem BioAssay.
